These results are taken from article PMC7819943, “Rice protein-binding microarrays: a tool to detect cis-acting elements near promoter regions in rice”.

In all, about 68,000 sequences were measured (“fluorescence intensity (a.u.)”: median about 9,100, highest 2% from about 16,000 on). This is one part of a sample in which the highest values are shown more often than they occur.

Sequence of OsWRKY34 (Q0JBA9 entry or part of it): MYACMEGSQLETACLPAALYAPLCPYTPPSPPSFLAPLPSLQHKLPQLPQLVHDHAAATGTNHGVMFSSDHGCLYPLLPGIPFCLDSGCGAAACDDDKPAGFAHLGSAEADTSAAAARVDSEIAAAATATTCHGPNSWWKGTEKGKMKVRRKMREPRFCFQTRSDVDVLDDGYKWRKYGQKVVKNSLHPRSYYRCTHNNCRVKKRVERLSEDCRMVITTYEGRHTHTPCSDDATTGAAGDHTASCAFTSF

The assay has as its target OsWRKY34 (Oryza sativa, UniProt Q0JBA9 1-250). In words: protein-binding microarray (RPBM); PBS, 2% BSA, 51.3 ng/ul salmon testes DNA, 50 uM zinc acetate, 200 nM TF, 25 C, 1 h; high values mean tight binding. Conditions: protein: recombinant; tags: N-terminal polyhistidine and DsRed monomer fusion (pET32a); label: CyDye5-dUTP incorporated in the synthesized complementary strand; 3' TTTTT single-stranded linker to array surface; dsDNA, one strand shown. An outline of the steps:
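Transcription factors, each fused N-terminally to a polyhistidine tag and DsRed, were expressed in E. coli BL21-CodonPlus and purified on Ni–NTA. A custom Agilent array was made double-stranded by primer extension with Cy5-dUTP and blocked with 2% BSA. It was incubated with 200 nM protein in PBS, 2% BSA, salmon testes DNA and 50 µM zinc acetate at 25 °C for 1 h, then washed. The binding signal is per-feature fluorescence intensity (arbitrary units) read on an Axon 4000B scanner.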
Consider “GCGGGGCGGTGACAACGACGGCGGTGCGGGGCGGTGGTGACGGAGTCACCTAGTGCAG”, for which the binding signal is 10300 fluorescence intensity (a.u.). For “GGGCTGTTGTGTGTGTGTTTTGCGACGTGCCGTGCTGGGCCGGAGTCACCTAGTGCAG” the value was 8290 fluorescence intensity (a.u.); for “AAGCGGGGATTTTATGTGGGCAGTGGGTTTTCTTCTTAAACGGAGTCACCTAGTGCAG”, 19300 fluorescence intensity (a.u.); for “CGATCTCTCTCTCTCACACACCCGCCTCACCCTCACCGCCCGGAGTCACCTAGTGCAG”, 10800 fluorescence intensity (a.u.). Regarding “GGGATGGGGAAGGTCAGAGCCAATATGATCTGGTAACTCTCGGAGTCACCTAGTGCAG”, the binding signal is 9510 fluorescence intensity (a.u.). As for “GACCTTTTTTTCTTTTCTTCTTTGTTCTTTGTTGTTCTCTCGGAGTCACCTAGTGCAG”, the figure is 10700 fluorescence intensity (a.u.); as for “TGGGTTGTGGCAGTGTCTTATAAGGCTATATTAAGTCTATCGGAGTCACCTAGTGCAG”, 8060 fluorescence intensity (a.u.); as for “CACATTGCGTCTTGTAGTCTGTATTGTAGCTGACTATATACGGAGTCACCTAGTGCAG”, 8820 fluorescence intensity (a.u.). For the sequence “ACCGTGTTGCTGCCTGGTGCTCGCTTTGTTCGTAGGCCTTCGGAGTCACCTAGTGCAG”, the binding signal was 8520 fluorescence intensity (a.u.). For “TACATTACTTCATATTTTTTTCTGTTTGTGATTTCTATTTCGGAGTCACCTAGTGCAG” the value was 9740 fluorescence intensity (a.u.). For “CTTGTTACTAATATACTAGTATTTGAGTGTTACACGTTTTCGGAGTCACCTAGTGCAG” the value was 8380 fluorescence intensity (a.u.); for “CTAAATTAATGGTCGCTTTGACTTTTTTTATGTAATGTTTCGGAGTCACCTAGTGCAG”, 14700 fluorescence intensity (a.u.); for “ACATACCTCGTGCGGCCAGTCGCCTGTTACAAACTCCATTCGGAGTCACCTAGTGCAG”, 8270 fluorescence intensity (a.u.). As for “TTTTGGTTTTATGAGGCGGTGGATGGATACTTGTTACACTCGGAGTCACCTAGTGCAG”, the binding signal is 10300 fluorescence intensity (a.u.). For “TATTATTATGATGGGTTTGTATATTAAAATTGTCAGTTTGCGGAGTCACCTAGTGCAG” the value was 8110 fluorescence intensity (a.u.). For the sequence “GATTCATACAATTGTATGGTGTTAACATGGCGATTTTTTGCGGAGTCACCTAGTGCAG”, the binding signal is 9120 fluorescence intensity (a.u.). For the sequence “CTCCGTTTTTTAATAGATGACACCGTTGACTTTTTCTCACCGGAGTCACCTAGTGCAG”, the binding signal was 30600 fluorescence intensity (a.u.). On to “CTTATCCACCATCAATGTTCCTGACTTCAATTTTTCGTTGCGGAGTCACCTAGTGCAG”, for which the binding signal was 10500 fluorescence intensity (a.u.). As for “GACCAACCAAAACCTCCGATCACCTTGTCCCGTACTGAAACGGAGTCACCTAGTGCAG”, the figure is 11000 fluorescence intensity (a.u.). As for “CTTTTTTTTAATGTATTGATGCTTCTTTTCTAGTTTGTACCGGAGTCACCTAGTGCAG”, the figure is 9060 fluorescence intensity (a.u.); as for “CCTCTACGCGCGGCCAACGCCGCCGCCGCCGCCGCCGCTCCGGAGTCACCTAGTGCAG”, 8370 fluorescence intensity (a.u.).

On to “GTGGGTTGGGGTCGGCGAGGGATCCGGGCGGCGGGGTATGCGGAGTCACCTAGTGCAG”, for which the binding signal was 14000 fluorescence intensity (a.u.). For “TATATATATATATATATATATATATATATGTGTGTGTGTGCGGAGTCACCTAGTGCAG” the value was 13700 fluorescence intensity (a.u.). For “TTTTCTCTCCTGTTTTGGGAGGGTTTTCCACGTTAAATCTCGGAGTCACCTAGTGCAG” the value was 8230 fluorescence intensity (a.u.); for “CCAAAAACACTCACTCGGCCCACATCACGCCACCACCCCGCGGAGTCACCTAGTGCAG”, 9750 fluorescence intensity (a.u.). For “GCCATGAAACCTCCTTTGCTCACTGCTTTGGAACCATACTCGGAGTCACCTAGTGCAG” the value was 9020 fluorescence intensity (a.u.); for “ACTGGTCGAACCTTGGCGGGGAGGGGCCGGCCGGCCTCATCGGAGTCACCTAGTGCAG”, 8640 fluorescence intensity (a.u.). Consider “CATATGTTTTGTTTTGCTTTGGGGCTTTTAGTAGTAGTTCCGGAGTCACCTAGTGCAG”, for which the binding signal was 9460 fluorescence intensity (a.u.). As for “TTCATGGAGTCTACTACTCTACTCCCTCTATTTTCAAATACGGAGTCACCTAGTGCAG”, the figure is 9010 fluorescence intensity (a.u.); as for “TTTCACTTGCTTGTTTTTCATGTCCACACTTCCCAACTCACGGAGTCACCTAGTGCAG”, 16600 fluorescence intensity (a.u.).

Consider “TAGTCTTTTCCATGTCATGTGATCATGTGTGGAGTTGATTCGGAGTCACCTAGTGCAG”, for which the binding signal was 8550 fluorescence intensity (a.u.).

Take “TTGACGCCGTTGACTTTTTAGTACATGTTTGACCATTCGTCGGAGTCACCTAGTGCAG”: the binding signal is 49900 fluorescence intensity (a.u.). For “TGTGTGTATGCGTTTATAGGAGTAACTGTGTGTGCGTTTACGGAGTCACCTAGTGCAG” the value was 8150 fluorescence intensity (a.u.); for “TTTGGTAAGATTTGAACGGTTGGTTGTATAGGTCATTGACCGGAGTCACCTAGTGCAG”, 16900 fluorescence intensity (a.u.). As for “GGGAAGGGGAGGGGTGGGCGGAAGGGGACGCCGGTGGTGGCGGAGTCACCTAGTGCAG”, the binding signal is 17900 fluorescence intensity (a.u.).

For “GGGTCGGTTTCTCTCTTGCTGTCTTCTCGATCGATCGATGCGGAGTCACCTAGTGCAG”, the binding signal is 20200 fluorescence intensity (a.u.). For “GCGGGAGGAGAGCGGCGGGCGGCGGGCGGCGGCGGCTGTGCGGAGTCACCTAGTGCAG” the value was 9520 fluorescence intensity (a.u.). As to “GGCGGAGCTCGGGATGTGGGAGGAGGAGGGCTATTTATTCCGGAGTCACCTAGTGCAG”, the binding signal is 14400 fluorescence intensity (a.u.). As for “GGATTTCCTGGGCGGGCGGGGCGCGGATAAGGGGTGTGTGCGGAGTCACCTAGTGCAG”, the figure is 17000 fluorescence intensity (a.u.). As for “CGTTTTTTAATAGATGACGCCGTTGACTTTTTCTCACATGCGGAGTCACCTAGTGCAG”, the figure is 31400 fluorescence intensity (a.u.); as for “GAGAGGAGGTGGTGGGAAGTGGCGGCTAGGGTTTGGGTGGCGGAGTCACCTAGTGCAG”, 11300 fluorescence intensity (a.u.); as for “GAAATGTCAAATATTTGTTAAAAAGTCAACGGCGTCATACCGGAGTCACCTAGTGCAG”, 11900 fluorescence intensity (a.u.).
